About 8,800 targets were measured; listed, in parts, are those with a hit and a random draw of the rest. About 0.5% of all pairs of compound and target were hits. A number with no mark means an inactive call.
Experiments:
Assay in all cases: log2 fold change, soluble protein after heating vs DMSO (PISA); higher = thermal stabilisation; K562 lysate, 10 uM; active = over 0.2 and 3.5 SD of the protein, either way, in both replicates (recomputed)
vemurafenib = compound: CCCS(=O)(=O)Nc1ccc(F)c(C(=O)c2c[nH]c3ncc(-c4ccc(Cl)cc4)cc23)c1F [vemurafenib]
Method in brief: (§1)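 The values are log-two fold changes in thermal stability compared with solvent controls and come from duplicates. They were obtained by TMTpro 16plex LC-MS/MS, with channel sums equalised, on the supernatant after 21,000xg for 90 min. That supernatant came from crude K562 extract at 1 mg/mL protein treated with 10 μM compound for 30 min, heated for 3 min across 48°C-58°C, pooled and brought to 0.5% NP-40 at 4°C.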

[1] = compound: CCCS(=O)(=O)Nc1ccc(F)c(C(=O)c2c[nH]c3ncc(Cl)cc23)c1F
Method in brief: as §1

barasertib = compound: CCN(CCCOc1ccc2c(Nc3cc(CC(=O)Nc4cccc(F)c4)[nH]n3)ncnc2c1)CCOP(=O)(O)O [barasertib]
Method in brief: as §1

[2] = compound: CC[C@@H]1C(=O)N(C)c2cnc(Nc3ccc(C(=O)NC4CCN(C)CC4)cc3OC)nc2N1C1CCCC1
Method in brief: as §1

volasertib = compound: CC[C@@H]1C(=O)N(C)c2cnc(Nc3ccc(C(=O)N[C@H]4CC[C@H](N5CCN(CC6CC6)CC5)CC4)cc3OC)nc2N1C(C)C [volasertib]
Method in brief: as §1

[3] = compound: CCn1cc(-c2ccnc3[nH]c(-c4cccc(CN(C)C)c4)cc23)c(-c2ccc(NC(=O)N(C)C)cc2)n1
Method in brief: as §1

[4] = compound: CN1CCC(CNc2ccc3ncc(-c4cccc(OC(F)(F)F)c4)n3n2)CC1
Method in brief: as §1

saracatinib = compound: CN1CCN(CCOc2cc(OC3CCOCC3)c3c(Nc4c(Cl)ccc5c4OCO5)ncnc3c2)CC1 [saracatinib]
Method in brief: as §1

sotrastaurin = compound: CN1CCN(c2nc(C3=C(c4c[nH]c5ccccc45)C(=O)NC3=O)c3ccccc3n2)CC1 [sotrastaurin]
Method in brief: as §1

[5] = compound: CCn1c(C(=O)N(C2CC2)C2CC2)cc2c3c(ncn3C)c(Nc3cc(C)n(C)n3)nc21
Method in brief: as §1

UniProt Q9Y6B6, sequence (Q9Y6B6 whole entry, looked up): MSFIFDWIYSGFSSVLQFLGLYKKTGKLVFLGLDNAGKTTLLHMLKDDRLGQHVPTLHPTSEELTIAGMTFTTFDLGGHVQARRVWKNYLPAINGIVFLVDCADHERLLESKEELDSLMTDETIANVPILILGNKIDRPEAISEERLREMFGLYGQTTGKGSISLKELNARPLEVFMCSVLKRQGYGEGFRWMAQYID
UniProt Q8TC12, sequence (Q8TC12 whole entry, looked up): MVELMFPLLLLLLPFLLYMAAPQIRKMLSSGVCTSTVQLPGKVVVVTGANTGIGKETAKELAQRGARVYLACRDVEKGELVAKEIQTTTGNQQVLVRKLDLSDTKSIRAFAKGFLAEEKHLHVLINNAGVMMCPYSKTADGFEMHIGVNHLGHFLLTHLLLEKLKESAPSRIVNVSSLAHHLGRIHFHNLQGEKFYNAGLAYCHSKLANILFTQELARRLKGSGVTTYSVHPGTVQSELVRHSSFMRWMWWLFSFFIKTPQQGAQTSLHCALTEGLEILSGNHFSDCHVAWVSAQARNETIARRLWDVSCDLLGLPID
UniProt Q99643, sequence (Q99643 whole entry, looked up): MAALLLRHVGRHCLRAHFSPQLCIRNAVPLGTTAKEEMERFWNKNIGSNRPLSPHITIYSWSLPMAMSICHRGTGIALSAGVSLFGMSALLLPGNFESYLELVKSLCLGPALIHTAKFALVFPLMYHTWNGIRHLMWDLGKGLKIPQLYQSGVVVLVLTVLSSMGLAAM
UniProt Q96HR9, sequence (Q96HR9 whole entry, looked up): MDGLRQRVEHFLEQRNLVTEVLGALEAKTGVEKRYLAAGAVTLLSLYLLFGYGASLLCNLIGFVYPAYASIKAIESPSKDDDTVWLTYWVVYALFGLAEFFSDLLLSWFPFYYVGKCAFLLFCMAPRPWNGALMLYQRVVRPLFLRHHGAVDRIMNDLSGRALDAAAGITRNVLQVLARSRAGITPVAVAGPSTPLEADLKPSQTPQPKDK
UniProt P51812, sequence (P51812 whole entry, looked up): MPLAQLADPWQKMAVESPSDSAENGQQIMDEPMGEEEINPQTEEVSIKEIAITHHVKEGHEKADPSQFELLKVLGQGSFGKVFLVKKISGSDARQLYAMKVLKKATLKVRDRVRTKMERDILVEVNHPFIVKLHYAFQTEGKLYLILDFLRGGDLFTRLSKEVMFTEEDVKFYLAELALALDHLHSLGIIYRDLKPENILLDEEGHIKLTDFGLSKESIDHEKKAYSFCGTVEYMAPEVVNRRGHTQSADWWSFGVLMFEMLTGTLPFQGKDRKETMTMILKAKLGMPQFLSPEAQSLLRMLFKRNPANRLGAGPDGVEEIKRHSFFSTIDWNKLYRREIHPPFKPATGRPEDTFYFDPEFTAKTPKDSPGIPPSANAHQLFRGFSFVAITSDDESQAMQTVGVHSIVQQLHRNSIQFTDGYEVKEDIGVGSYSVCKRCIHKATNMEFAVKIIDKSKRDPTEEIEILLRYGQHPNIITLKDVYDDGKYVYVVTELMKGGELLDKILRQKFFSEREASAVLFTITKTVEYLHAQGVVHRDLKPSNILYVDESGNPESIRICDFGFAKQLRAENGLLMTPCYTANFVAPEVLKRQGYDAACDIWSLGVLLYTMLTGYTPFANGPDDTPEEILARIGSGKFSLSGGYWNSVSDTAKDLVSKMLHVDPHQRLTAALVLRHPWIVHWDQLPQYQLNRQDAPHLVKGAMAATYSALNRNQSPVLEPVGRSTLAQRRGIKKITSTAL
UniProt Q96LT9, sequence (Q96LT9 whole entry, looked up): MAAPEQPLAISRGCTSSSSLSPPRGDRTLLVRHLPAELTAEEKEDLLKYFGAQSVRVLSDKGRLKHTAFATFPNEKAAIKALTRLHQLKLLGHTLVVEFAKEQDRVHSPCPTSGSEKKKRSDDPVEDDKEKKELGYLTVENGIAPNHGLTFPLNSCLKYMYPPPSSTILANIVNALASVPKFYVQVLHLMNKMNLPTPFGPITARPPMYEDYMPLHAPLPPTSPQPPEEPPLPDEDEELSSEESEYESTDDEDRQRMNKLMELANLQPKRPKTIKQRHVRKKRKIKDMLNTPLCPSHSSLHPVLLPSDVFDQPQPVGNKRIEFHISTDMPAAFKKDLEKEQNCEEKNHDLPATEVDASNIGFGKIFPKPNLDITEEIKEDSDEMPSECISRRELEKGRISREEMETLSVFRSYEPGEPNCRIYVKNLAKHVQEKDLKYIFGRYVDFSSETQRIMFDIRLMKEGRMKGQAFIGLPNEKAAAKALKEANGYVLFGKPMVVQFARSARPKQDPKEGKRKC
UniProt Q9BXT8, sequence (Q9BXT8 whole entry, looked up): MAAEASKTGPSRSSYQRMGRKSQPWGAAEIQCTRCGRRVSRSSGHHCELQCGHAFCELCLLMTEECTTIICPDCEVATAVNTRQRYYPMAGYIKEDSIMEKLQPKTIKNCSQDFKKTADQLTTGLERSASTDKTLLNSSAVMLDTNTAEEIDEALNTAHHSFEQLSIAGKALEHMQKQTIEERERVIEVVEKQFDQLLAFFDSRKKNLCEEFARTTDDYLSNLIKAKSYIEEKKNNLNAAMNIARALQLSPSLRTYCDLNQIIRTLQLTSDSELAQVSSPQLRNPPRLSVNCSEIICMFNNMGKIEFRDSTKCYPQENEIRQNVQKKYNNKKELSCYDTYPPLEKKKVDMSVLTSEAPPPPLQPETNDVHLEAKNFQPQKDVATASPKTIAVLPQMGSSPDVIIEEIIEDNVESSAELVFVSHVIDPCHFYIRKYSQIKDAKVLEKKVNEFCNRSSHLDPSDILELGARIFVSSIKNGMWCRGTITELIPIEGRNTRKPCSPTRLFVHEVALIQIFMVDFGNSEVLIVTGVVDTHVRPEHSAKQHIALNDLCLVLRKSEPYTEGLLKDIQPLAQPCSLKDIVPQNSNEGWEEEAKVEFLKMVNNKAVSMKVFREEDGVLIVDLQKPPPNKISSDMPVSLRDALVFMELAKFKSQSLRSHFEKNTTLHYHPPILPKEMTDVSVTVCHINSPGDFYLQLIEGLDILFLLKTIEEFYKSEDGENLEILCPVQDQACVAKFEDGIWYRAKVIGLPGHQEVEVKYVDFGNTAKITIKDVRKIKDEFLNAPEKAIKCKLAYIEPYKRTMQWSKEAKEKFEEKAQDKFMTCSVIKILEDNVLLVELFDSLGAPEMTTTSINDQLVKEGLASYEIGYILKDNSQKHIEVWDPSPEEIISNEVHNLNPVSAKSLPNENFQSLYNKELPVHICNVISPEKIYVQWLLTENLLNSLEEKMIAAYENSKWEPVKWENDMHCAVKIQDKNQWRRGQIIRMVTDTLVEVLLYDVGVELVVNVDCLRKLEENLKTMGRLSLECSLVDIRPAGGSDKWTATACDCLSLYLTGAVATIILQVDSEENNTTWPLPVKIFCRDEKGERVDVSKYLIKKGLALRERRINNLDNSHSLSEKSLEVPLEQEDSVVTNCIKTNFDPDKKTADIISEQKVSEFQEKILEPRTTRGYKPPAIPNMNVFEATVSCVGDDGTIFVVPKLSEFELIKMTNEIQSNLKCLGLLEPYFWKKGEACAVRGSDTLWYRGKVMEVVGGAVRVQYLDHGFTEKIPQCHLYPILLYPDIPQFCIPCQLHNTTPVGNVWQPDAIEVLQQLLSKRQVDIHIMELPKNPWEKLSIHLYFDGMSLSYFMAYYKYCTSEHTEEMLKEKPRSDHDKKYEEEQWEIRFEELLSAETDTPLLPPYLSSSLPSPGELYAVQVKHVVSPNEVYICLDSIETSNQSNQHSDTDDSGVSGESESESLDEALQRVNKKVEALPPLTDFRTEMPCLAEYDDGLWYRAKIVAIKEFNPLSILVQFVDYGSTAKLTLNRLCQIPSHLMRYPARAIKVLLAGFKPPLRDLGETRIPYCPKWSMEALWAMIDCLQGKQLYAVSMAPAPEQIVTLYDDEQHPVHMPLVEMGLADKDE
UniProt Q8WXA3, sequence (Q8WXA3 whole entry, looked up): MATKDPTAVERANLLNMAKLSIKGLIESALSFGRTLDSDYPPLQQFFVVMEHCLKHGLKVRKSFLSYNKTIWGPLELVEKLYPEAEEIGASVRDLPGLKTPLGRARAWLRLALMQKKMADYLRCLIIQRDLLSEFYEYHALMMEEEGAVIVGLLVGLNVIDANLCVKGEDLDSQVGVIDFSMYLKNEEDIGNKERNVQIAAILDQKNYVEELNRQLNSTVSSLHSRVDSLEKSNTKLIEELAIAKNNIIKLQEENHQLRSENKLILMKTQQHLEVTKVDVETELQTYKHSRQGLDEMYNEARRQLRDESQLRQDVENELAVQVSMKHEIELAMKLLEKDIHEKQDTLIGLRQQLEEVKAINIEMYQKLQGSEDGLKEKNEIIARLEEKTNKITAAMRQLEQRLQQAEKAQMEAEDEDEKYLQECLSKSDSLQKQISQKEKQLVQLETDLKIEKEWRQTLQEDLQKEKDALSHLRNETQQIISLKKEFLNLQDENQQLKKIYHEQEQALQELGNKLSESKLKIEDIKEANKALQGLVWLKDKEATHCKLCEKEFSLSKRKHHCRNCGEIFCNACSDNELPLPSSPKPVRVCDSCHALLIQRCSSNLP
UniProt Q9Y6D0, sequence (Q9Y6D0 whole entry, looked up): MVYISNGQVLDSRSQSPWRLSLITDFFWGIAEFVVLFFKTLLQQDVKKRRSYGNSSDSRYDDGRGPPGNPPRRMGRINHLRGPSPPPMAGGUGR
UniProt Q96K19, sequence (Q96K19 whole entry, looked up): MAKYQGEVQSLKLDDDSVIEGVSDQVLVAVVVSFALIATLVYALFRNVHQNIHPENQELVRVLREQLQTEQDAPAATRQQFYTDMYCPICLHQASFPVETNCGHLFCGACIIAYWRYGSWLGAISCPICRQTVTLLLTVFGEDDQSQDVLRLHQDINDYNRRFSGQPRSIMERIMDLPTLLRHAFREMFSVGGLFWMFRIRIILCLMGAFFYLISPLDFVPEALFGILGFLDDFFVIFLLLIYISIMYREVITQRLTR
UniProt Q9Y225, sequence (Q9Y225 whole entry, looked up): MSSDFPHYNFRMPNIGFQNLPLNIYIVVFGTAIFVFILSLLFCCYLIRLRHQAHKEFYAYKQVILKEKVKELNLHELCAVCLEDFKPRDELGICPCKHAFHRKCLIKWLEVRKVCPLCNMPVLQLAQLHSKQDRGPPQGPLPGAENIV

Row | Target | log2 fold change (vemurafenib) | log2 fold change [1] | log2 fold change (barasertib) | log2 fold change [2] | log2 fold change (volasertib) | log2 fold change [3] | log2 fold change [4] | log2 fold change (saracatinib) | log2 fold change (sotrastaurin) | log2 fold change [5]
1 | RAD54L2 (UniProt Q9Y4B4) | 0.159 | 0.081 | -0.032 | -0.201 | -0.072 | -0.149 | 0 | 0.078 | -0.061 | 
2 | RIOK1 (UniProt Q9BRS2) | 0.021 | 0.023 | 0.001 | 0.02 | -0.093 | 0.017 | 0.057 | 0.032 | 0.001 | 0.004
3 | SDHC (UniProt Q99643) | -0.035 | -0.022 | 0.031 | -0.089 | 0.044 | -0.307 (active) | 0.156 | 0.063 | 0.062 | 0.04
4 | RHOA (UniProt P61586) | 0.003 | -0.005 | -0.07 | 0.069 | 0.009 | 0.45 (active) | -0.06 | 0.009 | 0 | 0.042
5 | RAC2 (UniProt P15153) | 0.028 | 0.034 | 0.054 | 0.049 | -0.071 | -0.011 | 0.008 | 0.045 | -0.058 | -0.001
6 | RBBP7 isoform 2 (UniProt Q16576) | -0.064 | -0.007 | -0.042 | -0.057 | 0.022 | -0.274 (active) | 0.088 | 0.001 | 0.032 | 0.047
7 | RHBDD1 (UniProt Q8TEB9) | 0.105 | -0.08 | -0.05 | -0.16 | -0.074 | 0.016 | -0.029 |  |  | 
8 | RALA (UniProt P11233) | 0.033 | 0.004 | -0.001 | 0.029 | 0.014 | -0.289 (active) | 0.169 | -0.021 | -0.027 | -0.023
9 | RBMX (UniProt P38159) | -0.058 | 0.013 | -0.026 | -0.012 | -0.02 | -0.007 | 0.009 | -0.031 | -0.014 | 0.067
10 | RNF168 (UniProt Q8IYW5) | 0.152 | 0.134 | 0.235 | 0.128 | -0.062 | 0.015 | 0.035 | -0.007 | -0.06 | 0.138
11 | SAR1B (UniProt Q9Y6B6) | 0.034 | 0 | 0.165 | 0.04 | -0.042 | -0.017 | -0.09 | 0.041 | 0.047 | 0.017
12 | REEP6 (UniProt Q96HR9) | 0.072 | 0.021 | 0.093 | -0.022 | 0.077 | -0.358 (active) | 0.072 | 0.094 | 0.017 | 0
13 | ROBO2 isoform 3 (UniProt Q9HCK4) |  | 0.071 |  |  | 0.045 |  |  |  | -0.001 | 0.523 (active)
14 | RNASEH1 (UniProt O60930) |  |  |  |  |  | -0.023 | -0.002 |  |  | 
15 | RBM4 isoform 3 (UniProt Q9BWF3) |  |  |  |  |  |  |  |  | 0.074 | 
16 | RNF17 (UniProt Q9BXT8) |  | 0.022 | 0.133 | 0.099 | 0.066 | 0.113 | -0.421 | 0.257 | 0.046 | -0.035
17 | S100A6 (UniProt P06703) | 0.036 | 0.124 |  | -0.027 | 0.048 | 0.03 | -0.139 | 0.715 (active) | -0.033 | -0.094
18 | RNF24 isoform 2 (UniProt Q9Y225) |  |  | 0.122 |  |  | 0.033 | -0.084 |  | 0.025 | 
19 | RPS6KA3 (UniProt P51812) | 0.031 | 0.005 | -0.003 |  | -0.026 | -0.014 | 0.093 | 0.078 | 0.037 | 0.133
20 | RNASEH2B, A0A1B0GUE7 |  | -0.061 |  |  | -0.064 |  |  |  |  | 
21 | SCNM1 (UniProt Q9BWG6) |  | 0.012 |  | 0.122 | 0.372 (active) | -0.033 | -0.005 | -0.092 | -0.023 | 0.099
22 | RECQL4 (UniProt O94761) | -0.019 |  | 0.1 | 0.054 |  | -0.254 | -0.026 | 0.043 | -0.017 | 0.043
23 | SELENOK (UniProt Q9Y6D0) | -0.034 | -0.004 | -0.022 |  | 0.062 | -0.593 | 0.529 (active) | -0.021 |  | 

Row | Target | log2 fold change (vemurafenib) | log2 fold change [1] | log2 fold change (barasertib) | log2 fold change [2] | log2 fold change (volasertib) | log2 fold change [3] | log2 fold change [4] | log2 fold change (saracatinib) | log2 fold change (sotrastaurin) | log2 fold change [5]
24 | SEMA4G isoform 2 (UniProt Q9NTN9) | 0.042 |  |  | -0.059 |  | -0.072 | 0.04 | -0.227 | 0.004 | 
25 | RBM45 (UniProt Q8IUH3) |  | 0.12 |  |  | -0.207 | 0.128 | -0.015 |  | 0.077 | 
26 | RAD54L (UniProt Q92698) |  | -0.054 | 0.012 |  | 0.015 | -2.19 (active) | 0.648 | 0.095 |  | 0.005
27 | SATB2 (UniProt Q9UPW6) | 0.002 | 0 |  | 0.023 | 0.007 | 0.074 | 0.016 | -0.026 | 0.032 | 0.009
28 | SEC16A isoform 3 (UniProt O15027) |  |  |  |  |  |  |  | 0.068 |  | 0.231
29 | RAD17 (UniProt O75943) | -0.091 |  | 0.131 | 0.017 |  | -0.214 | -0.027 | 0.042 | -0.004 | 0.07
30 | QSER1, A0A3B3IRW6 | -0.042 | 0.045 |  | -0.044 | -0.028 |  |  | -0.036 | -0.014 | 0.043
31 | RNPC3 (UniProt Q96LT9) |  | -0.02 |  |  | 0.019 | -0.009 | -0.032 | -0.022 | -0.074 | -0.119
32 | RPS6KA5 (UniProt O75582) | -0.048 | -0.073 |  | 0.059 | -0.182 | -0.116 | 0.087 | -0.071 | 0.185 | 0.005
33 | RLIM (UniProt Q9NVW2) |  |  | 0.065 |  |  |  |  |  | -0.055 | 
34 | RHOU (UniProt Q7L0Q8) | -0.04 | -0.059 |  | -0.122 | 0.008 | 0.173 | 0.015 | -0.027 | 0.036 | -0.006
35 | RNF170 (UniProt Q96K19) | -0.08 | 0.02 | 0.189 |  | -0.131 | -0.015 | 0.09 | -0.201 |  | 
36 | RNF149 (UniProt Q8NC42) | -0.026 | -0.15 | 0.026 |  | -0.063 | 0.343 | 0.02 | 0.021 | -0.081 | -0.162
37 | RFWD3 (UniProt Q6PCD5) | -0.073 |  | 0.004 | -0.011 |  | -0.087 | -0.055 | -0.036 | -0.017 | -0.062
38 | RYR1 (UniProt P21817) |  | -0.038 | 0.041 | 0.07 | -0.049 | 0.045 | 0.03 | 0.057 | 0.091 | -0.053
39 | RUFY2 isoform 1 (UniProt Q8WXA3) | 0.01 |  | -0.206 | 0.038 |  | -0.009 | -0.178 |  | 0.001 | -0.026
40 | SERAC1 (UniProt Q96JX3) |  |  | 0.142 | 0.1 |  | -0.061 | 0.051 | -0.096 |  | 
41 | RXRA (UniProt P19793) |  | -0.121 |  |  | 0.026 | -0.359 (active) | 0.13 | -0.093 | 0.013 | -0.061
42 | RALGAPB isoform 3 (UniProt Q86X10) |  |  | -0.005 | -0.076 |  | -0.139 | 0.004 | -0.343 |  | 
43 | RMI2 (UniProt Q96E14) | 0.239 |  |  | -0.109 |  |  |  | -0.008 | -0.01 | -0.007
44 | SEC16A isoform 2 (UniProt O15027) |  |  |  |  |  |  |  |  |  | -0.204
45 | RDH11 (UniProt Q8TC12) | 0.055 | 0.088 |  | -0.115 | -0.13 | -0.213 | 0.082 | 0.021 | 0.022 | 0.069
46 | RNF2 (UniProt Q99496) | -0.03 |  |  | -0.03 |  | 0.557 (active) | -0.399 (active) | -0.004 | -0.002 | 0.061
